This is part of a sample that, as a whole, favours compounds with a hit. Of some 83,000 tested, about 20% had one in any assay.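 Growth was measured after 48 h exposure to one concentration of compound in 96-well plates. Values under 10 count as active.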 Active and inactive are the calls of the source.
What was measured:
Experiment in all cases: NCI-60 one-dose screen, 48 h (100 = growth as untreated, 0 = no growth, -100 = all killed)
NCI-H23 lung = conditions: 10 µM unless noted
786-0 renal = conditions: 10 µM unless noted
DU-145 prostate = conditions: 10 µM unless noted
MDA-MB-231 breast = conditions: 10 µM unless noted
SF-268 CNS = conditions: 10 µM unless noted
SF-539 CNS = conditions: 10 µM unless noted
M14 melanoma = conditions: 10 µM unless noted
HCT-15 colon = conditions: 10 µM
UACC-62 melanoma = conditions: 10 µM unless noted
LOX IMVI melanoma = conditions: 10 µM unless noted
SK-MEL-28 melanoma = conditions: 10 µM unless noted
ACHN renal = conditions: 10 µM unless noted
OVCAR-5 ovarian = conditions: 10 µM unless noted
OVCAR-3 ovarian = conditions: 10 µM unless noted
NCI/ADR-RES ovarian = conditions: 10 µM unless noted
T-47D breast = conditions: 10 µM unless noted
MDA-MB-435 melanoma = conditions: 10 µM unless noted
SW-620 colon = conditions: 10 µM unless noted
MCF7 breast = conditions: 10 µM unless noted
KM12 colon = conditions: 10 µM unless noted

Measured: growth

O=CN1N=C(c2ccc3c(c2)OCO3)CC1c1sc(N(CCCl)CCCl)nc1Cl (stereo not given)
inactive: NCI-H23 lung 101% | 786-0 renal 87.8% | DU-145 prostate 107% | MDA-MB-231 breast 89.9% | SF-268 CNS 93.7% | SF-539 CNS 102% | M14 melanoma 102% | HCT-15 colon 99.5% | UACC-62 melanoma 77.5% | LOX IMVI melanoma 100% | SK-MEL-28 melanoma 101% | ACHN renal 93.4% | OVCAR-5 ovarian 90.1% | OVCAR-3 ovarian 95.5% | NCI/ADR-RES ovarian 101% | T-47D breast 84.1% | MDA-MB-435 melanoma 97.6% | SW-620 colon 92.9% | MCF7 breast 88.9% | KM12 colon 93.9%

CN1CC2CCC(C1)C2=O
inactive: NCI-H23 lung 106% | 786-0 renal 97.1% | DU-145 prostate 115% | MDA-MB-231 breast 124% | SF-268 CNS 106% | SF-539 CNS 105% | M14 melanoma 98.2% | HCT-15 colon 106% | UACC-62 melanoma 110% | LOX IMVI melanoma 98.1% | SK-MEL-28 melanoma 113% | ACHN renal 102% | OVCAR-5 ovarian 103% | OVCAR-3 ovarian 106% | NCI/ADR-RES ovarian 106% | T-47D breast 102% | MDA-MB-435 melanoma 97.7% | SW-620 colon 104% | MCF7 breast 102% | KM12 colon 115%

CC1([N+](=O)[O-])COP(=O)(Nc2ccc(F)cc2)OC1 (stereo not given)
inactive: NCI-H23 lung 96.4% | 786-0 renal 102% | DU-145 prostate 106% | MDA-MB-231 breast 118% | SF-268 CNS 99.7% | SF-539 CNS 103% | M14 melanoma 101% | HCT-15 colon 104% | UACC-62 melanoma 109% | LOX IMVI melanoma 84.2% | SK-MEL-28 melanoma 116% | ACHN renal 98.8% | OVCAR-5 ovarian 106% | OVCAR-3 ovarian 104% | NCI/ADR-RES ovarian 102% | T-47D breast 82.9% | MDA-MB-435 melanoma 110% | SW-620 colon 102% | MCF7 breast 100% | KM12 colon 95.8%
